# The whole screen tested about 94,000 compounds, of which about 6,200 (6.6%) were called active. Another 31% or so got no clear call; they are omitted. Calls come from the whole dose curve; as a rule, active = well fitted inhibition curve with a large enough effect; inconclusive = small, poorly fitted or top-dose-only effect; inactive = flat fitted curve, though single readings scatter. Only a selection was taken, and actives are over-represented in it overall.
# Experiment: Cytotoxic Profiling in HEK 293 Cell Line of Diverse Libraries Using Quantitative High-Throughput Screening; note: nearly all actives have a fitted effect of over 60% in size
# Details: HEK 293 viability, ATP luminescence (CellTiter-Glo), 48-72 h; series mostly up to 115 µM; activity change, negative = cytotoxicity: at the top concentration
# Method in brief: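 CellTiter-Glo luminescence (cellular ATP) was read after 48 or 72 hr of compound exposure at 37 degree Celsius. Cells were HEK 293 plated at 250 cells/well.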
# % is set by controls: 0 for no effect and ±100 for the full control effect; potency is the fitted concentration of half-maximal effect.
Structure (SMILES),"activity change, negative = cytotoxicity",Potency,outcome
COc1ccc(-c2noc(CC3CCN(C(=O)CC4CCCCC4)CC3)n2)cc1,,44.7 µM (active),
CC1=C[C@@H](CNC(=O)C2CCCCC2)[C@H](C(C)C)C[C@H]1Cc1nc2ccc(F)cc2[nH]1,,28.2 µM (active),
Cc1nc(C)c(C(=O)N2CCC3(CC2)CC(N2CCCC2)CCO3)s1 (centres undefined),,,inactive
CN(C)CC(=O)N1CC[C@H]2COC(=O)N2c2ccccc2C1,-3.61% [at 172 µM] (inactive),,
COc1ccccc1-c1nnc2ccc(C(=O)NC3CC3)cn12,-6.24% [at 172 µM] (inactive),,
CCN1C(=O)CCN(Cc2cnn(CC)c2C)CC12CCOCC2,-8.32% (inactive),,
COc1cccc(CNC(=O)Cn2ccn3nc(-c4ccc(F)cc4)c(CO)c3c2=O)c1,-4.92% (inactive),,
CC1=C[C@@H](CNC(=O)CC2(CC(=O)O)CCCC2)[C@H](C(C)C)C[C@H]1Cc1nc2c(C)cccc2[nH]1,-24.7% (inactive),,
CCn1cc(S(=O)(=O)N2C[C@@H](Oc3ccccc3)C[C@@H]2C(=O)N2CCOCC2)cn1,2.71% (inactive),,
CC(C)S(=O)(=O)N1CCC(OCc2noc(C3CCCO3)n2)CC1 (centres undefined),0.452% (inactive),,
COc1ccc(C(=O)N2CCCC(Cc3nc(C4CCOCC4)no3)C2)cc1 (centres undefined),-0.205% (inactive),,
O=c1n(CCN2CCN([S+](=O)([O-])c3ccccc3)CC2)nc2n1CCCC2,-11.1% (inactive),,
COc1ccc(-n2nc(C)c([C@H]3C=C[C@@H](OC(=O)Nc4cccc(F)c4)C3)c2C)cc1,,20 µM (active),
O=C(Nc1cccnc1)O[C@H]1COCCN(c2nc3ccccc3s2)C1,-19% [at 172 µM] (inactive),,
O=c1n(Cc2ccc(F)cc2)nc2n1CCCCC2,13.5% (inactive),,
CCC(=O)N1CCC(c2nc(C3CCOCC3)no2)C1 (centres undefined),8.65% (inactive),,
CCOc1ncccc1CNC(=O)c1cc(S(N)(=O)=O)ccc1F,,79.4 µM (active),
COCCN1C(=O)Cc2ccccc2C1C(=O)NCC1CCCCC1 (centres undefined),10% (inactive),,
CCCN(CC1CCOC1)S(=O)(=O)c1ccc(C(F)(F)F)cc1 (centres undefined),-23.3% (inactive),,
O=C(c1ccc2c(c1)[nH]c(=O)n2C1CCC(O)CC1)N1CCc2ccccc2C1 (centres undefined),-26% (inactive),,
CCN(CC)C1CCOC2(CCN(C(=O)c3ccncc3)CC2)C1 (centres undefined),-7.62% (inactive),,
O=C(c1ccccc1F)N1CCC(c2nn(-c3ccc(Cl)cc3)c(=O)[nH]2)CC1,,79.4 µM (active),
COC1CCOC2(CCN(C(=O)c3cnccn3)CC2)C1 (centres undefined),-8.41% (inactive),,
CCN(CC)c1ncccc1CNC(=O)Nc1ccc2c(c1)OCO2,-14.6% (inactive),,

Structure (SMILES),"activity change, negative = cytotoxicity",Potency,outcome
CCOc1ccccc1CN1CCCOCCNC(=O)CC1,4.71% (inactive),,
CC(C)N1CCC(OCCCNC(=O)C2Cn3cccc3C(=O)N2)CC1 (centres undefined),2.23% (inactive),,
O=C(Nc1ccc(Oc2ccccc2)cc1)O[C@@H]1CO[C@H]2[C@@H]1OC[C@@H]2NS(=O)(=O)c1cccs1,,39.8 µM (active),
CNC(=O)N1CCC2(CC1)CC(Cc1cccc(F)c1)CCO2 (centres undefined),-28.8% (inactive),,
O=C1CCN(Cc2ccc(C(F)(F)F)cc2)CCCOCCN1,-16.5% (inactive),,
CCCc1nn(-c2cccc(F)c2)c(OC(C)=O)c1-c1ccc(NC(C)=O)cc1,-31.7% (inactive),,
CC(=O)Nc1ccc(S(=O)(=O)N[C@H]2CO[C@H]3[C@@H]2OC[C@@H]3n2nnnc2Oc2ccccc2)cc1,-19.3% (inactive),,
CCCN1C(=O)NC(CC(=O)N2CCC(O)(c3ccc(C)cn3)CC2)C1=O (centres undefined),-16.1% (inactive),,
COCCC(=O)NCC1Cn2cccc2C(=O)N1Cc1ccccc1 (centres undefined),,,inactive
CN(C(=O)NCc1ccccc1)C1CCc2nn(CC3CC3)c(=O)n2CC1 (centres undefined),-7.23% (inactive),,
O=C(c1cnccn1)N1CCC(NCc2cc3n(n2)CCCNC3)CC1,-0.759% (inactive),,
CCn1nc(C)cc1C(=O)N1C[C@H]2OC(=O)N(CCCN3CCOCC3)[C@H]2C1,-26.4% (inactive),,
CCOC(=O)C1(Cc2ccc(F)cc2F)CCCN(Cc2cccc(OC)c2O)C1 (centres undefined),,39.8 µM (active),
Cc1cc2ncc(C(=O)NCc3cccnc3)cn2n1,,,inactive [at 172 µM]
COC(=O)C1=CN(CC(=O)Nc2cccc(OC)c2)S(=O)(=O)N=C1C,-21.2% (inactive),,
O=C(Cc1cccc(Cl)c1)N1CCC2(CC1)CN[S+](=O)([O-])c1cccnc1O2,4.98% (inactive),,
Cc1ccc(S(=O)(=O)N2CC[C@H](c3nnc(-c4ccccc4)o3)C2)cc1,-21.2% [at 172 µM] (inactive),,
CCn1cc(CN2CCOc3ccc(C(=O)NCc4ccccc4F)cc3C2)cn1,-22% (inactive),,
COc1ccc(CN2C[C@H](O)C[C@H]2c2nc(-c3ccc4c(c3)OCO4)no2)c(OC)c1OC,-15.4% (inactive),,
Cc1cc2nc3n(c(=O)c2n1CC(=O)NC1CCCCC1)CCCC3,8.3% (inactive),,
CC(=O)N1CCN(c2cc(-c3noc([C@@H]4CCCN4C4CCC4)n3)ccn2)CC1,-23.6% [at 172 µM] (inactive),,
O=C1Nc2ccccc2CC12CCN(CC1CC1)C2 (centres undefined),,,inactive
CCn1ccc(C(=O)NC2CCCN(c3cc(-c4ccc(F)cc4)[nH]n3)C2)n1 (centres undefined),-22.3% (inactive),,
O=[S+]([O-])(c1ccccc1)N1CCC2(CC(c3cccnc3)=NO2)C1 (centres undefined),,,inactive

Structure (SMILES),"activity change, negative = cytotoxicity",Potency,outcome
CC1CCN(c2ccc(CNC(=O)CN3CCCc4nc(C5CC5)ncc4C3=O)cc2)CC1,-1.31% (inactive),,
CCOc1ccccc1C(=O)N1CCC(Oc2ncccc2C(=O)N(C)C)C1 (centres undefined),-24% (inactive),,
CC(C)Cc1ccc(CN2CCC3(CC2)Cc2ccccc2CNC3=O)cc1,,22.4 µM (active),
CCn1ccc(C(=O)N2C[C@@H](F)C[C@H]2C(=O)N2CCCCC2)n1,5.92% (inactive),,
Cc1ccc(Nc2ccnc(N3CCCC3C(=O)N3CCC(Cc4ccccc4)CC3)n2)cc1 (centres undefined),,14.1 µM (active),
COc1ccc(CCC(=O)N2C[C@@H](Oc3ccccc3)C[C@H]2C(=O)N2CCOCC2)cc1,-0.714% (inactive),,
COc1ccc(-c2cccc(C(=O)N3CCC(NC(=O)c4ccc(C(F)(F)F)cc4)CC3)c2)nn1,,39.8 µM (active),
O=C(Cn1cccc1-c1nc(-c2ccc(F)cc2)no1)Nc1cc(F)cc(F)c1,-13.6% (inactive),,
COc1cccc(NC(=O)c2c(OC)cc(=O)n3c2CCCC3)c1,-19.1% (inactive),,
O=C(CC1CCN(C(=O)c2ccccc2)C1)NC1CC1 (centres undefined),-7.16% (inactive),,
Cn1ncc2c(C(=O)Nc3cccc(C(F)(F)F)c3)cc(-c3cccc(C(F)(F)F)c3)nc21,-31.4% (inactive),,
O=C(NCc1cc2n(n1)CCCN(C1CCCCC1)C2)c1cccc(F)c1,0.948% (inactive),,
Cc1ccc(-c2noc([C@@H]3Cc4nc[nH]c4CN3Cc3cccc(C#N)c3)n2)cc1,,89.1 µM (active),
Cc1onc(-c2cnn(C)c2NCc2ccc(C#N)cc2)c1C(=O)N1CCN(C)CC1,-6.43% [at 172 µM] (inactive),,
CCn1cnnc1CC1CCN(C(=O)c2cc(-c3ccc(F)cc3)nc3ccccc23)CC1,-31.2% (inactive),,
Cc1cccc(OCC(=O)N2CCC[C@H]2c2nc(-c3ccccc3)no2)c1,-18.9% (inactive),,
COc1ccc(CCC(=O)NCC(=O)N2CCCCCCNC(=O)CC2c2ccccc2)cc1 (centres undefined),-2.36% (inactive),,
COc1cccc(CC(=O)N[C@@H]2C[C@H](Cn3cc(C4CC4)nn3)[C@@H](O)[C@H]2O)c1,,,inactive [at 172 µM]
O=C(NC1CCCN(c2ccc3nnc(C4CC4)n3n2)C1)c1ccc(Cl)nc1 (centres undefined),-24.6% (inactive),,
Cc1ccc(-n2nc(C(=O)N3CC[C@](C)(O)C(C)(C)C3)c(O)cc2=O)cc1,1.18% (inactive),,
COc1cccc(-c2cc(C(=O)N3CCN(C(C)=O)CC3)c3cnn(C)c3n2)c1,-18.6% (inactive),,
COc1ccc(C2(C(=O)N3CCC4(CC3)NCCc3c4[nH]c4ccccc34)CC2)cc1,,35.5 µM (active),
O=C(NCC1CCOCC1)Nc1cccc(Cl)c1,10.7% (inactive),,
COc1cccc(-c2cn(C3CCN(C(=O)c4ccc(Cl)cc4)CC3)c(=O)[nH]2)c1,-23.2% (inactive),,

Structure (SMILES),"activity change, negative = cytotoxicity",Potency,outcome
COc1ccc(CNC[C@H]2O[C@H](Cc3cc(-c4ccc(OC)cc4)on3)CC[C@@H]2O)cc1,,35.5 µM (active),
NS(=O)(=O)c1ccc(F)c(C(=O)N[C@@H]2c3ccccc3C[C@@H]2O)c1,-0.467% (inactive),,
CN1C[C@@H](NC(=O)c2ccccc2)C[C@H]1c1nc(-c2ccccc2)no1,-13.3% [at 172 µM] (inactive),,
COCC1CN(C(C)=O)CC12CCN(Cc1cccc(C#N)c1)CC2 (centres undefined),0.069% (inactive),,
O=C(NC1CCCCC1)N1CCCCCC1c1nc(-c2cccnc2)no1 (centres undefined),-16.5% (inactive),,
CC(C)N1C[C@H](O)C[C@H]1c1nnc2n1CCN(C(=O)c1ccccn1)CC2,-14.3% (inactive),,
O=C(NCCCc1ccccc1)C1CCCN1c1nccc(Nc2ccccc2F)n1 (centres undefined),,44.7 µM (active),
Cn1ncc2c(C(=O)N3CCN(c4ncccn4)CC3)cc(-c3ccc(C(F)(F)F)cc3)nc21,,50.1 µM (active),
CC(=O)N1CCC(NC[C@@H]2C=C(C)[C@H](Cc3nc4ccccc4n3C)C[C@H]2C(C)C)CC1,-23.7% (inactive),,
C=CCCCC(=O)Nc1ccc(NC(=O)C(C)(C)C)c(OC)c1,-9.37% (inactive),,
CCOc1ccc(NC(=O)N2CCC3(CC2)SCC(=O)N3Cc2ccco2)cc1,-2.92% (inactive),,
O=C(C1Cn2cccc2C(=O)N1Cc1ccccc1)N1CCOCC1 (centres undefined),-8.46% (inactive),,
CN1C[C@@H](NC(=O)c2cnccn2)C[C@H]1c1nc(-c2ccc3c(c2)OCO3)no1,-7.22% [at 172 µM] (inactive),,
COc1ccc(NC(=O)[C@@H]2C[C@@H](c3ccc(F)cc3)N(CCOc3ccccc3)C2)cn1,,39.8 µM (active),
O=C(c1cn[nH]c1-c1ccccc1)N1CCC2(CC1)CC(O)CCO2 (centres undefined),-1.3% (inactive),,
CO[C@H]1C(=O)N(C2CCN(S(=O)(=O)c3c(C)nn(C)c3C)CC2)[C@H]1c1ccncc1,-4.47% (inactive),,
CCOc1ccc(CC(=O)N2CCC(Cc3nc(-c4cnccn4)no3)CC2)cc1,-18.9% (inactive),,
COc1ccccc1C(=O)N1CCC2(CC1)CC(=O)c1ccccc1O2,,112 µM (active),
COC[C@@H]1CN(C(=O)c2ccc3ncccc3c2)C[C@H]1c1nc(C)no1,-0.388% (inactive),,
CN(c1ccccc1)c1cc(=O)c2ccnc(Nc3cccc([S+](C)(=O)[O-])c3)c2o1,,100 µM (active),
COC[C@H]1C[C@@H](NC(=O)c2cc(C)oc2C(F)(F)F)[C@H](O)[C@@H]1O,-0.359% [at 172 µM] (inactive),,
Cc1nnc2ccc(N3CCC(NC(=O)c4ccccc4Cl)C3)nn12 (centres undefined),-3.86% (inactive),,

# — PubChem BioAssay AID1345083 (National Center for Advancing Translational Sciences (NCATS), 2018)
